Assay outcomes from PubChem.
A selection: hits, their analogues and other compounds. The true share with any hit is near 1.5%.
ARNT-TACC3 inh = disrupts binding between human ARNT and TACC3; Q9Y6A5; AlphaScreen His-ARNT PAS-B/GST-TACC3 binding, luminescence; TACC3 fragment carries E629A point mutation; inhibition, % at 9.99 µM; 0.66% of 390,000 active;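 active = mean inhibition of replicates at least 50% and at least half of replicates each reaching 50%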;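 also: 0% = complete ARNT plus TACC3 wells and 100% = ARNT alone without TACC3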
AI-2 QS modul = modulators of Vibrio harveyi AI-2 quorum sensing system | Vibrio harveyi JMH597 AI-2 luminescence/OD600 ratio, 9 h; active compounds read low; strain lacks LuxN and CqsS sensors; 0 = neutral-control median | activity change, % at 7.5 µM | 0.4% of 300,000 active; in the data active = activity change below about -75%, passing the limit was not always enough;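 also: luminescence divided by OD600 gain over 9 h not by final OD600 alone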
sPLA2-III inh = Inhibits HGIII-sPLA2 liposome hydrolysis, primary screen; Q9NZ20; QFRET BODIPY PC-A2 liposome hydrolysis, fluorescence; inhibition, % at 12.2 µM; 0.56% of 370,000 active; AID 743126;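 active = inhibition above mean plus 3 SD of compounds lying within the high and low control bounds, cut at about 19% in these data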;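 also: 0% = median of test compound wells and 100% = no enzyme DMSO wells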
Rin1 Abl inh = inhibitors of human Rin1-Abl protein interaction. AID 588664. 0.4% of 360,000 active. P00519+Q13671. inhibition, % at 7.35 µM. TR-FRET Rin1/Abl binding, biochemical; in the data active = inhibition above about 5%, passing the limit was not always enough
Target sequence (P00519 whole entry, looked up): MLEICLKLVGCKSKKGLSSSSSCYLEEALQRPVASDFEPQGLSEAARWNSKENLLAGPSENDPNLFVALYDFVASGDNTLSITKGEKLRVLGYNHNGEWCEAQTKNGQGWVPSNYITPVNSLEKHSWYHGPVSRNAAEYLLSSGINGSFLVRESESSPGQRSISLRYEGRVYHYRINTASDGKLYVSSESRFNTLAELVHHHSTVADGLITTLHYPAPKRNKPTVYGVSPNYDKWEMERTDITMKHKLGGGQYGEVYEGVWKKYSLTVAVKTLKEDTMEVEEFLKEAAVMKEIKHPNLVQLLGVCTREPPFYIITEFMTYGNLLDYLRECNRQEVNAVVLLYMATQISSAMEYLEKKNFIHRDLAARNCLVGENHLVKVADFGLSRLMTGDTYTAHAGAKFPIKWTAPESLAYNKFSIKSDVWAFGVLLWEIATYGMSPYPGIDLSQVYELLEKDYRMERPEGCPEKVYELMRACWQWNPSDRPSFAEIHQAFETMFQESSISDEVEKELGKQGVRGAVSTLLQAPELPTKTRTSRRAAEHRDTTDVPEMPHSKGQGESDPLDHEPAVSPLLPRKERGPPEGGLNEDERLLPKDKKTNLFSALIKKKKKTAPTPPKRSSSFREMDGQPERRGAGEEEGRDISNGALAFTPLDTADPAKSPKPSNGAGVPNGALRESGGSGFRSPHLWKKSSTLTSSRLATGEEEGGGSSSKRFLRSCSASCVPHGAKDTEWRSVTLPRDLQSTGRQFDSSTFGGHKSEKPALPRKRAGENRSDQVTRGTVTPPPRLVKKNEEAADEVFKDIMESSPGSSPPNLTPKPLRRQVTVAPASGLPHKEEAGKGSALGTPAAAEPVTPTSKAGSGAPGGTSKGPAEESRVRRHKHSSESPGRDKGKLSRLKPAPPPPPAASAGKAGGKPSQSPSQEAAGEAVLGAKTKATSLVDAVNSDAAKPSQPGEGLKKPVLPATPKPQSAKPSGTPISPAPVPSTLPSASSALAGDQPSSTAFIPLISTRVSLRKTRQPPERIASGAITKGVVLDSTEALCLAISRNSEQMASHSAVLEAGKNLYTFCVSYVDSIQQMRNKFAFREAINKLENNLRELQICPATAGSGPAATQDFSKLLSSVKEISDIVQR
Target sequence (Q13671 whole entry, looked up): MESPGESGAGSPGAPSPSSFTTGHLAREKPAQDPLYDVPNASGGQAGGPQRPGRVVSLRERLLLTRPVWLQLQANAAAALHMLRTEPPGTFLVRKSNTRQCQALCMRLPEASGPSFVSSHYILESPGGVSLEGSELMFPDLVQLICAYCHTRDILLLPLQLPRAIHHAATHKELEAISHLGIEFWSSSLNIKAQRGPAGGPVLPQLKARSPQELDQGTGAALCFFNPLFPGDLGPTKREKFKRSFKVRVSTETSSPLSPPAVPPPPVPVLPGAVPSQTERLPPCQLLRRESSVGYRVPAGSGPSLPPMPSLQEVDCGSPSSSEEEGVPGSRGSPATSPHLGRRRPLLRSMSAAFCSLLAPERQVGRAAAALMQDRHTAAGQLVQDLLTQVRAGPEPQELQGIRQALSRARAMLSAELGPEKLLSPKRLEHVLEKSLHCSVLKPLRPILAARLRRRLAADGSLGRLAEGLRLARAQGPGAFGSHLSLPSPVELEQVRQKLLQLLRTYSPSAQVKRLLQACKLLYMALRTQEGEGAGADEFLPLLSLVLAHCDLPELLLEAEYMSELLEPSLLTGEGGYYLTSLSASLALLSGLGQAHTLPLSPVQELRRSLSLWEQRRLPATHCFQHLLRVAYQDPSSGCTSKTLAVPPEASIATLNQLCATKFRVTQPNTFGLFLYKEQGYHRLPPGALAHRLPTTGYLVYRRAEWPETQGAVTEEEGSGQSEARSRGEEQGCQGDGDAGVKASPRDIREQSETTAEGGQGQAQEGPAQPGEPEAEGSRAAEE
hGIII sPLA2 conf = human GIII-sPLA2 inhibition, confirmation; recombinant hGIII-sPLA2, BODIPY PC-A2 QFRET fluorescence; inhibition, % at 12.2 µM; shares compounds with sPLA2-III inh; 34% of 2,000 active;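 active = mean inhibition across triplicates above the hit cutoff set in the earlier primary screen, cut at about 19% in these data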;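 also: 0% = enzyme with DMSO and 100% = DMSO wells lacking enzyme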
535nm interf = counter-screen for HGIII-sPLA2 inhibitors: 535nm fluorescence interference; shares compounds with sPLA2-III inh; inhibition, % at 12.2 µM; AID 743282; 8.5% of 2,000 active; BODIPY FL product fluorescence interference, QFRET;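 active = average inhibition above the solvent-only control mean plus 3 SD, cut at about 6% in these data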;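 also: 0% = DMSO with substrate plus product and 100% = DMSO with substrate alone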
BODIPY interf DR = 535nm optical interference dose response, HGIII-sPLA2 counter-screen; shares compounds with sPLA2-III inh; BODIPY FL product fluorescence interference, cell-free; IC50, µM; 240 tested, under 10 active;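 active = IC50 at or below 10 µM; inactive = IC50 above 10 µM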
Active calls of the source: *; / = not tested or not shown.

SMILES	ARNT-TACC3 inh	AI-2 QS modul	sPLA2-III inh	Rin1 Abl inh	hGIII sPLA2 conf	535nm interf	others
O=C(N[C@@H]1CC[C@H](CC(=O)N2CCc3ccccc3C2)O[C@@H]1CO)C1CCC1	-28.8	/	/	/	/	/
O=C(CCS(=O)(=O)c1ccccc1)Nc1ccccn1	-8.6	7.0	0.4	0.7	/	/
Brc1ccc(C=Nc2ccc3c(c2)OCCOCCOCCO3)s1	0.7	28.7	23.7*	-0.1	6.4	-8.9
CC(C)NC(=O)Nc1cccc2c1O[C@H](CN(C)Cc1ccc(C(=O)O)cc1)[C@H](C)CN([C@@H](C)CO)C2=O	-2.7	/	/	/	/	/
Cc1ccc(C(=O)NCC(=O)Nc2ccccc2C(F)(F)F)cc1	-8.1	-3.6	1.9	-2.9	/	/
CCCC(=O)Nc1ccc2c(c1)C(=O)N(C)C[C@@H](OC)[C@@H](C)CN(Cc1cccc(F)c1)[C@H](C)CO2	4.2	/	/	/	/	/
Cc1cccc(NC(=S)NNC(=O)c2ccccc2OC(F)F)c1	17.5	18.3	23.3*	2.5	35.6*	-4.0
C[C@H](CO)N1C[C@H](C)[C@@H](CN(C)Cc2ccc(C(=O)O)cc2)Oc2ccc(NC(=O)Nc3cccc4ccccc34)cc2CC1=O	-6.1	/	/	/	/	/
CC(C)CN(CCCNC(=O)CN1N=C(c2ccc(Cl)cc2)CCC1=O)CC(C)C	-2.9	-4.6	25.4*	-0.1	31.8*	-12.6
Cc1[nH]c2ccc(-c3n[nH]c(=S)n3C)cc2c1C	1.4	15.7	21.0*	-1.1	26.4*	3.6
N/C(=N\OC(=O)CCC1CCCC1)c1cccc([N+](=O)[O-])c1	-1.5	29.2	20.8*	0.0	5.7	-8.1
COc1ccc(NC(=O)Nc2ccc3c(c2)C(=O)N([C@H](C)CO)C[C@@H](C)[C@H](CN(C)S(=O)(=O)c2ccc(F)cc2)OCCCC[C@@H](C)O3)cc1	16.6	/	/	/	/	/
CC(C)CN(C(=O)COC(=O)CCc1nc2ccccc2s1)c1c(N)n(Cc2ccccc2)c(=O)[nH]c1=O	-19.6	12.3	19.5*	4.2	9.0	-9.4
CCC(=O)NC(c1cc(Cl)c2ccccc2c1O)C1CC1 (stereo not drawn)	2.6	/	2.3	3.5	/	/
CC(=O)c1c(C)nc2sc3c(=N)n(N)cnc3c2c1-c1ccc(Cl)cc1	/	24.9	30.3*	-13.0	3.6	-9.1
Cc1cccc(NC(=S)NNC(=O)c2ccccc2Br)c1	33.9	11.9	31.1*	3.0	25.8*	2.3
COc1ccc(C#Cc2ccc3c(c2)O[C@H](CN(C)C(=O)c2ccccn2)[C@@H](C)CN([C@@H](C)CO)S3(=O)=O)cc1	10.7	/	/	/	/	/
O=C(Nc1ccc(N2CCCC2)cc1)c1cccc(Cl)c1	7.7	12.6	24.4*	-0.7	25.3*	-1.1
CCCC(=O)NC(=S)Nc1nc(-c2ccc(OC)cc2)cs1	-4.5	-2.1	23.0*	-3.4	23.8*	-0.9
Nc1ccc2c(c1)C(=O)c1cc(Cl)c(Cl)cc1-2	3.5	/	31.4*	-16.4	35.4*	13.9*
COCC(=O)Nc1ccc2c(c1)C(=O)N(C)C[C@H](OC)[C@@H](C)CN(Cc1ccccc1OC)[C@@H](C)CO2	-9.0	/	/	/	/	/
COc1cccc(/C=N/NC(=O)COc2cccc3cccnc23)c1O	3.4	14.8	-26.1	-2.4	/	/
O=C(c1ccccc1O)N1N=C(C(F)(F)F)CC1(O)c1ccc([N+](=O)[O-])cc1 (stereo not drawn)	8.3	10.5	20.9*	-1.9	13.2	4.7
C[C@H](CO)N1C[C@H](C)[C@@H](CN(C)C(=O)c2cccnc2)Oc2cc(-c3cccc(C#N)c3)ccc2S1(=O)=O	1.9	/	/	/	/	/
CC(C)CC#Cc1cnc2c(c1)C(=O)N([C@H](C)CO)C[C@H](C)[C@H](CN(C)C(=O)c1ccccc1F)O2	29.3	/	/	/	/	/
SMILES	ARNT-TACC3 inh	AI-2 QS modul	sPLA2-III inh	Rin1 Abl inh	hGIII sPLA2 conf	535nm interf	others
O=C(C[n+]1ccc(/C=N/O)cc1)N1CCCCC1	4.3	10.4	21.9*	-5.1	-4.5	-3.1
Cc1cccc(NC2=C(NC(=O)c3ccccc3)C(=O)c3ccccc3C2=O)c1	39.2*	22.4	23.9*	-8.0	22.6*	3.6
Cc1onc(-c2ccccc2)c1C(=O)NC(=S)NNC(=O)c1ccccc1O	58.5*	34.0	42.3*	-2.1	34.2*	1.1	BODIPY interf DR=>122
COc1ccc(CN(C)C[C@@H]2Oc3ccc(NC(=O)CCN4CCOCC4)cc3CC(=O)N([C@@H](C)CO)C[C@H]2C)cc1	3.1	/	/	/	/	/
Cc1cccc(-c2nnn3c2nc(NCCc2ccc(S(N)(=O)=O)cc2)c2ccccc23)c1	-12.0	22.9	21.8*	-2.5	-6.2	-1.6
O=S(=O)(NCCc1ccccc1)c1ccc(Br)s1	-10.5	-53.9	-5.1	1.7	/	/
O=C(NNC(=S)Nc1ccccc1)c1ccccc1[N+](=O)[O-]	5.2	14.9	9.0	3.5	/	/
CS(=O)(=O)N1CCCC(C(=O)NCc2ccco2)C1 (stereo not drawn)	-10.4	36.2	19.6*	-1.1	-1.3	-4.0
COc1ccc(S(=O)(=O)N(C)C[C@H]2OCCCC[C@H](C)Oc3ccc(NS(=O)(=O)c4ccc(C)cc4)cc3C(=O)N([C@@H](C)CO)C[C@@H]2C)cc1	3.4	/	/	/	/	/
Cc1ccc(CNC(=S)N2CCOCC2)cc1	1.9	21.0	6.0	2.1	/	/
C[C@@H]1CN([C@@H](C)CO)S(=O)(=O)c2ccc(-c3cccnc3)cc2O[C@H]1CN(C)C(=O)C1CCCCC1	3.9	/	/	/	/	/
O=C(N/N=C/c1cccnc1)c1cccc(Cl)c1	-0.8	22.8	0.3	0.1	/	/
O=c1[nH]nc(SCCS(=O)(=O)c2ccc(F)cc2)n1-c1ccc2c(c1)OCCO2	-10.6	17.3	20.7*	-2.5	4.9	-8.7
O=C1NC(=S)N/C1=C\c1cccc([N+](=O)[O-])c1	1.0	4.9	19.6*	-5.2	-2.1	-3.4
Nc1ccc2c(c1)C(=O)c1cc([N+](=O)[O-])ccc1-2	-4.2	/	29.0*	-13.8	7.7	4.0
C/C(=N\Nc1cccc2cccnc12)c1ccccn1	5.7	8.2	9.9	-0.1	/	/
Cc1cccc(NC(=S)NCc2ccc3c(c2)OCO3)c1	1.0	-9.8	15.4	-1.6	/	/
COc1ccc(S(=O)(=O)N(C)C[C@@H]2Oc3ccc(NC(=O)C4CCCCC4)cc3C(=O)N([C@@H](C)CO)C[C@@H]2C)cc1	-5.8	/	/	/	/	/
Oc1cccc2cc(Nc3ccccc3)cnc12	/	/	14.3	1.7	/	/
Cc1cc(Br)cc(C)c1NC(=O)c1ccccc1[N+](=O)[O-]	-14.8	5.7	21.4*	-0.8	4.4	-7.0
O=C(NCCCN1CCCC1=O)c1ccc(CNS(=O)(=O)c2ccc(F)cc2)cc1	-5.8	21.9	71.6*	1.1	-1.1	-10.2
Cc1cccc(NC(=O)NNC(=O)c2ccc3ccccc3c2O)c1	-0.3	10.7	28.5*	1.5	29.8*	1.6	BODIPY interf DR=>122
O=C(CCSCCc1ccccn1)Nc1cc(F)ccc1F	-3.8	29.2	19.4*	-3.5	0.6	-7.5
N#C[C@@H]1[C@H](c2ccc(-c3ccccc3F)cc2)[C@@H](CO)N1C(=O)Cc1ccccc1	12.0	/	/	/	/	/
